Only a selection was taken, and the strongest signals are over-represented in it overall.
Assays:
Experiment in all cases: glycan array binding signal (z-score within array); higher = stronger binding
Conditions in all cases: glycan notation: IUPAC condensed, linker removed; mutation: D22R
[1] = biological target: GalNAc4S6S(b1-4)GlcNAc
Outline: (§1)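 Glycan array binding is given as a within-array Z-score, which can be read as non-binding when negative. The arrays, 3228 of them, came from the Consortium for Functional Glycomics database and were retained only where the protein sequence was available. Z-scores were averaged across arrays of the same protein sequence at different concentrations or buffers and across linkers.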

[2] = biological target: GlcA(b1-6)Gal
Outline: as §1

[3] = biological target: GlcNAc(a1-4)Gal(b1-4)GlcNAc(b1-3)Gal(b1-4)GlcNAc(b1-3)Gal(b1-4)GlcNAc
Outline: as §1

[4] = biological target: GlcNAc(b1-3)Fuc
Outline: as §1

[5] = biological target: GlcNAc(b1-3)Gal
Outline: as §1

[6] = biological target: GlcNAc(b1-3)Gal(b1-4)GlcNAc(b1-2)[GlcNAc(b1-3)Gal(b1-4)GlcNAc(b1-6)]Man(a1-6)[GlcNAc(b1-3)Gal(b1-4)GlcNAc(b1-2)Man(a1-3)]Man(b1-4)GlcNAc(b1-4)GlcNAc
Outline: as §1

[7] = biological target: GlcNAc(b1-3)Gal(b1-4)GlcNAc(b1-3)Gal(b1-4)GlcNAc(b1-3)Gal(b1-4)GlcNAc(b1-3)Gal(b1-4)GlcNAc(b1-2)[GlcNAc(b1-3)Gal(b1-4)GlcNAc(b1-3)Gal(b1-4)GlcNAc(b1-3)Gal(b1-4)GlcNAc(b1-3)Gal(b1-4)GlcNAc(b1-6)]Man(a1-6)[GlcNAc(b1-3)Gal(b1-4)GlcNAc(b1-3)Gal(b1-4)GlcNAc(b1-3)Gal(b1-4)GlcNAc(b1-3)Gal(b1-4)GlcNAc(b1-2)Man(a1-3)]Man(b1-4)GlcNAc(b1-4)[Fuc(a1-6)]GlcNAc
Outline: as §1

[8] = biological target: GlcNAc(b1-3)Gal(b1-4)GlcNAc(b1-6)[GlcNAc(b1-3)]Gal(b1-4)GlcNAc
Outline: as §1

[9] = biological target: GlcNAc(b1-3)GalNAc
Outline: as §1

[10] = biological target: GlcNAc(b1-4)[GlcNAc(b1-6)]GalNAc
Outline: as §1

[11] = biological target: GlcNAc(b1-6)Gal(b1-4)GlcNAc
Outline: as §1

[12] = biological target: Neu5Ac(a2-3)Gal(b1-3)GlcNAc(b1-2)Man(a1-3)[GlcNAc(b1-4)][Neu5Ac(a2-3)Gal(b1-3)GlcNAc(b1-2)Man(a1-6)]Man(b1-4)GlcNAc(b1-4)GlcNAc
Outline: as §1

[13] = biological target: Neu5Ac(a2-3)Gal(b1-3)[Neu5Ac(a2-6)]GlcNAc(b1-3)[Fuc(a1-3)[Gal(b1-4)]GlcNAc(b1-6)]Gal(b1-4)Glc
Outline: as §1

[14] = biological target: Neu5Ac(a2-3)Gal(b1-3)]Neu5Ac(a2-3)Gal(b1-4)]GlcNAc
Outline: as §1

[15] = biological target: Neu5Ac(a2-3)Gal(b1-4)GlcNAc(b1-2)[Neu5Ac(a2-3)Gal(b1-4)GlcNAc(b1-4)]Man(a1-3)[GlcNAc(b1-4)][Neu5Ac(a2-3)Gal(b1-4)GlcNAc(b1-4)Man(a1-6)]Man(b1-4)GlcNAc(b1-4)GlcNAc
Outline: as §1

[16] = biological target: Neu5Ac(a2-3)Gal(b1-4)GlcNAc(b1-3)Gal(b1-4)[Fuc(a1-3)]GlcNAc
Outline: as §1

[17] = biological target: Neu5Ac(a2-3)Gal(b1-4)[Fuc(a1-3)]GlcNAc(b1-3)Gal(b1-4)[Fuc(a1-3)]GlcNAc(b1-3)Gal(b1-4)[Fuc(a1-3)]GlcNAc
Outline: as §1

[18] = biological target: Neu5Ac(a2-6)Gal(b1-4)GlcNAc(b1-2)Man
Outline: as §1

[19] = biological target: Neu5Ac(a2-6)Gal(b1-4)GlcNAc(b1-3)Gal(b1-3)GlcNAc
Outline: as §1

[20] = biological target: Neu5Ac(a2-6)Gal(b1-4)GlcNAc(b1-3)Gal(b1-4)GlcNAc(b1-3)Gal(b1-4)GlcNAc(b1-2)Man(a1-3)[Neu5Ac(a2-6)Gal(b1-4)GlcNAc(b1-3)Gal(b1-4)GlcNAc(b1-3)Gal(b1-4)GlcNAc(b1-2)Man(a1-6)]GalNAc
Outline: as §1

[21] = biological target: Neu5Ac(a2-6)Gal(b1-4)GlcNAc(b1-3)Gal(b1-4)GlcNAc(b1-3)[Neu5Ac(a2-6)Gal(b1-4)GlcNAc(b1-3)Gal(b1-4)GlcNAc(b1-6)]GalNAc
Outline: as §1

[22] = biological target: Neu5Ac(a2-6)Gal(b1-4)GlcNAc(b1-3)GalNAc
Outline: as §1

[23] = biological target: Neu5Ac(a2-6)Gal(b1-4)GlcNAc(b1-6)[Gal(b1-3)]GalNAc
Outline: as §1

[24] = biological target: Neu5Ac(a2-6)GalNAc
Outline: as §1

[25] = biological target: Neu5Ac(a2-8)Neu5Ac(a2-8)Neu5Ac(a2-3)[GalNAc(b1-4)]Gal(b1-4)Glc
Outline: as §1

[26] = biological target: Neu5Ac(b2-6)Gal(b1-4)GlcNAc
Outline: as §1

B1: MpL2 (Macrolepiota procera) (protein)
chain: MSTQVSSGQTYKITNVKAGTVIRLSGEDNKSIIGYPYHSGKNQQWTFNWTGKAWTLRSASSGSYLGIEGTPADGTRLVAVNDPFEWHIWRDEANENAFRIFVPFTNYNLDLSGYGDTTPGTPVQLWWTWEGLHQTWTIDRP
glycan array binding signal (z-score) [1]: -0.021
glycan array binding signal (z-score) [2]: 9.35
glycan array binding signal (z-score) [3]: -0.264
glycan array binding signal (z-score) [4]: 0.069
glycan array binding signal (z-score) [5]: -0.201
glycan array binding signal (z-score) [6]: 1.11
glycan array binding signal (z-score) [7]: 0.58
glycan array binding signal (z-score) [8]: -0.264
glycan array binding signal (z-score) [9]: -0.361
glycan array binding signal (z-score) [10]: -0.082
glycan array binding signal (z-score) [11]: -0.168
glycan array binding signal (z-score) [12]: 0.519
glycan array binding signal (z-score) [13]: 0.292
glycan array binding signal (z-score) [14]: -0.346
glycan array binding signal (z-score) [15]: -0.638
glycan array binding signal (z-score) [16]: -0.58
glycan array binding signal (z-score) [17]: -0.574
glycan array binding signal (z-score) [18]: -0.185
glycan array binding signal (z-score) [19]: 0.558
glycan array binding signal (z-score) [20]: 2.64
glycan array binding signal (z-score) [21]: 2.97
glycan array binding signal (z-score) [22]: -0.516
glycan array binding signal (z-score) [23]: -0.069
glycan array binding signal (z-score) [24]: -0.42
glycan array binding signal (z-score) [25]: 0.163
glycan array binding signal (z-score) [26]: 0.011

Source: the supplement of paper PMC8728848
